Measured values: PubChem BioAssay AID1159580 (chemical genetic matrix, 2015)
The whole screen tested about 5,500 compounds, of which about 2,000 (36%) were called active. Roughly 18% stayed inconclusive and do not appear here. Rule as the data show it: active = normalized growth mostly below about 0.91 (no sharp cut-off); inconclusive = no clear call, values can overlap the other calls; inactive = mostly above about 0.92. Some of the results follow.

Assay: chemical genetic growth profiling, strain panel (AID 1159580);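 also: tested at 20 µM; growth read once vehicle control cultures reached saturation at 30 °C; 1 = growth at the plate median or of vehicle wells; lower values mean less growth of the strain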
Details: growth OD

Measured: normalized growth

C[n+]1c2cc(N)ccc2cc2ccc(N)cc21
inactive: S. cerevisiae deletion strains, locus YKL009W, strain mrt4, hits give low values 0.933 | S. cerevisiae deletion strains, locus YKL068W, hits give low values 0.956 | S. cerevisiae deletion strains, locus YKL085W, strain MDH1 (second series), hits give low values 0.963 | S. cerevisiae deletion strains, locus YKL085W, strain MDH1, hits give low values 0.963 | S. cerevisiae deletion strains, locus YLR039C, strain RIC1, hits give low values 0.906 | S. cerevisiae deletion strains, locus YLR113W, strain HOG1, hits give low values 0.862 | S. cerevisiae deletion strains, locus YLR262C, strain YPT6, hits give low values 0.902 | S. cerevisiae deletion strains, locus YLR342W, strain FKS1 (second series), hits give low values 0.802 | S. cerevisiae deletion strains, locus YMR231W, strain pep5, hits give low values 0.945 | S. cerevisiae deletion strains, locus YMR307W, strain GAS1, hits give low values 0.874 | S. cerevisiae deletion strains, locus YNL183C, strain NPR1, hits give low values 0.87 | S. cerevisiae deletion strains, locus YOL012C, strain htz1 0.393 | S. cerevisiae deletion strains, locus YOR316C, strain cot1, hits give low values 0.926 | S. cerevisiae deletion strains, locus YPL256C, strain CLN2, hits give low values 0.903 | S. cerevisiae deletion strains, locus YPR141C, strain kar3, hits give low values 0.93
active: S. cerevisiae deletion strains, locus YKL160W, strain elf1, hits give low values 0.586 | S. cerevisiae deletion strains, locus YKL190W, strain CNB1, hits give low values 0.85 | S. cerevisiae deletion strains, locus YKR001C, strain vps1, hits give low values 0.844 | S. cerevisiae deletion strains, locus YKR026C, strain gcn3, hits give low values 0.696 | S. cerevisiae deletion strains, locus YKR091W, strain srl3, hits give low values 0.784 | S. cerevisiae deletion strains, locus YLL001W, strain dnm1, hits give low values 0.456 | S. cerevisiae deletion strains, locus YLL026W, hits give low values 0.471 | S. cerevisiae deletion strains, locus YLL041C, strain sdh2, hits give low values 0.652 | S. cerevisiae deletion strains, locus YLR027C, strain aat2, hits give low values 0.446 | S. cerevisiae deletion strains, locus YLR058C, strain SHM2, hits give low values 0.743 | S. cerevisiae deletion strains, locus YLR102C, strain apc9, hits give low values 0.924 | S. cerevisiae deletion strains, locus YLR221C, strain rsa3, hits give low values 0.468 | S. cerevisiae deletion strains, locus YLR258W, strain gsy2, hits give low values 0.524 | S. cerevisiae deletion strains, locus YLR262C, strain YPT6 (second series), hits give low values 0.718 | S. cerevisiae deletion strains, locus YLR268W, strain sec22, hits give low values 0.776 | S. cerevisiae deletion strains, locus YLR320W, strain mms22, hits give low values 0.191 | S. cerevisiae deletion strains, locus YLR330W, strain CHS5, hits give low values 0.863 | S. cerevisiae deletion strains, locus YLR342W, strain FKS1, hits give low values 0.752 | S. cerevisiae deletion strains, locus YLR357W, strain rsc2, hits give low values 0.669 | S. cerevisiae deletion strains, locus YLR370C, strain arc18, hits give low values 0.506 | S. cerevisiae deletion strains, locus YLR371W, strain rom2, hits give low values 0.908 | S. cerevisiae deletion strains, locus YLR384C, strain iki3, hits give low values 0.682 | S. cerevisiae deletion strains, locus YLR418C, strain cdc73, hits give low values 0.727 | S. cerevisiae deletion strains, locus YML016C, strain PPZ1, hits give low values 0.806 | S. cerevisiae deletion strains, locus YML032C, strain rad52, hits give low values 0.195 | S. cerevisiae deletion strains, locus YML120C, strain ndi1, hits give low values 0.409 | S. cerevisiae deletion strains, locus YML124C, strain tub3, hits give low values 0.928 | S. cerevisiae deletion strains, locus YMR058W, strain fet3, hits give low values 0.531 | S. cerevisiae deletion strains, locus YMR078C, strain ctf18, hits give low values 0.783 | S. cerevisiae deletion strains, locus YMR125W, strain sto1, hits give low values 0.703 | S. cerevisiae deletion strains, locus YMR129W, hits give low values 0.648 | S. cerevisiae deletion strains, locus YMR205C, strain PFK2, hits give low values 0.439 | S. cerevisiae deletion strains, locus YMR223W, strain ubp8, hits give low values 0.717 | S. cerevisiae deletion strains, locus YMR263W, strain SAP30, hits give low values 0.626 | S. cerevisiae deletion strains, locus YNL067W, strain RPL9B, hits give low values 0.698 | S. cerevisiae deletion strains, locus YNL071W, strain lat1, hits give low values 0.28 | S. cerevisiae deletion strains, locus YNL128W, strain TEP1, hits give low values 0.613 | S. cerevisiae deletion strains, locus YNL153C, strain GIM3, hits give low values 0.744 | S. cerevisiae deletion strains, locus YNL209W, strain ssb2, hits give low values 0.554 | S. cerevisiae deletion strains, locus YNL233W, strain BNI4, hits give low values 0.725 | S. cerevisiae deletion strains, locus YNL248C, strain rpa49, hits give low values 0.167 | S. cerevisiae deletion strains, locus YNL250W, strain rad50, hits give low values 0.817 | S. cerevisiae deletion strains, locus YNL271C, strain bni1, hits give low values 0.911 | S. cerevisiae deletion strains, locus YNL298W, strain CLA4, hits give low values 0.896 | S. cerevisiae deletion strains, locus YNL307C, strain MCK1, hits give low values 0.66 | S. cerevisiae deletion strains, locus YNL322C, strain KRE1 (second series), hits give low values 0.218 | S. cerevisiae deletion strains, locus YNL322C, strain KRE1, hits give low values 0.836 | S. cerevisiae deletion strains, locus YNR049C, strain mso1, hits give low values 0.677 | S. cerevisiae deletion strains, locus YNR052C, strain pop2, hits give low values 0.801 | S. cerevisiae deletion strains, locus YOL006C, strain TOP1, hits give low values 0.349 | S. cerevisiae deletion strains, locus YOL147C, strain pex11, hits give low values 0.882 | S. cerevisiae deletion strains, locus YOR001W, strain rrp6, hits give low values 0.442 | S. cerevisiae deletion strains, locus YOR061W, strain CKA2, hits give low values 0.865 | S. cerevisiae deletion strains, locus YOR069W, strain VPS5, hits give low values 0.915 | S. cerevisiae deletion strains, locus YOR070C, strain gyp1, hits give low values 0.557 | S. cerevisiae deletion strains, locus YOR080W, strain dia2, hits give low values 0.409 | S. cerevisiae deletion strains, locus YOR083W, strain WHI5, hits give low values 0.452 | S. cerevisiae deletion strains, locus YOR106W, strain vam3, hits give low values 0.38 | S. cerevisiae deletion strains, locus YOR136W, strain idh2, hits give low values 0.91 | S. cerevisiae deletion strains, locus YOR144C, strain elg1, hits give low values 0.858 | S. cerevisiae deletion strains, locus YOR184W, strain ser1, hits give low values 0.664 | S. cerevisiae deletion strains, locus YOR231W, strain MKK1, hits give low values 0.822 | S. cerevisiae deletion strains, locus YOR265W, strain rbl2, hits give low values 0.599 | S. cerevisiae deletion strains, locus YOR270C, strain vph1, hits give low values 0.353 | S. cerevisiae deletion strains, locus YOR290C, strain snf2, hits give low values 0.447 | S. cerevisiae deletion strains, locus YPL051W, strain arl3, hits give low values 0.597 | S. cerevisiae deletion strains, locus YPL055C, strain LGE1, hits give low values 0.678 | S. cerevisiae deletion strains, locus YPL078C, strain atp4, hits give low values 0.465 | S. cerevisiae deletion strains, locus YPL106C, strain sse1, hits give low values 0.695 | S. cerevisiae deletion strains, locus YPL240C, strain hsp82, hits give low values 0.685 | S. cerevisiae deletion strains, locus YPL241C, strain CIN2, hits give low values 0.88 | S. cerevisiae deletion strains, locus YPR119W, strain clb2, hits give low values 0.92 | S. cerevisiae deletion strains, locus YPR163C, strain tif3, hits give low values 0.883 | S. cerevisiae deletion strains, locus YPR167C, strain met16, hits give low values 0.865 | S. cerevisiae deletion strains, strain wtn01, hits give low values 0.793 | S. cerevisiae strains, strain wild type, hits give low values 0.831
